# In the library only some 3% were active in any assay of this set; here they are far more common.
# GDH-TPI counter-1 = counter-screen for M. tuberculosis FBA inhibitors: GDH-TPI coupled enzymes | GDH-TPI coupled enzyme counterscreen, NADH absorbance | inhibition, % at 4.8 µM | 1.2% of 360,000 active; in the data active = inhibition above about 30%;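 also: 0% = DMSO wells and 100% = wells lacking the enzyme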
# Mtb BioA inh = blocks M. tuberculosis BioA enzyme activity | purified M. tuberculosis BioA enzyme, plate reader | inhibition, % at 9.99 µM | 0.096% of 360,000 active | AID 602481; in the data active = inhibition above about 40%
# Vc quorum ag = quorum light induction in luxS cqsA deficient V. cholerae; V. cholerae BH1578 lux reporter, luminescence, 6 h; activation, % at 18.7 µM; 0.16% of 350,000 active; AID 588436; in the data active = activation mostly above about 9.7%, no sharp cut-off
# FBA Mtb inh = inhibitors of M. tuberculosis fructose-bisphosphate aldolase; purified M. tuberculosis FBA, fluorescence read-out; inhibition, % at 1 µM; 2.3% of 360,000 active; AID 588726;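 also: 0% = vehicle and 100% = reference inhibitor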
# Target sequence (P9WQA3 whole entry, looked up): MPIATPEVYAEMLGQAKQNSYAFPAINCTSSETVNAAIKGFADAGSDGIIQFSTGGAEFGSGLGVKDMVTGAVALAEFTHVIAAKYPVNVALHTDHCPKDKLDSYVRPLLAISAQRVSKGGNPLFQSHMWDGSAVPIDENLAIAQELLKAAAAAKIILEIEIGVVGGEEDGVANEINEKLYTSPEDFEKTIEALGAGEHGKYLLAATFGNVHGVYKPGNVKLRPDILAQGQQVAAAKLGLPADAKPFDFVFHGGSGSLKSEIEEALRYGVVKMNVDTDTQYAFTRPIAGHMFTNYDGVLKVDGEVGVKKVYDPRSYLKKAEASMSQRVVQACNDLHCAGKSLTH
# Mtb FBA inh conf = confirmation of M. tuberculosis fructose-bisphosphate aldolase inhibitors. shares compounds with FBA Mtb inh. purified M. tuberculosis FBA, fluorescence read-out. inhibition, % at 1 µM. 78% of 5,600 active;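 also: 0% = vehicle wells and 100% = reference inhibitor wells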
# GDH-TPI counter-2 = GDH-TPI inhibition counter-screen for FBA inhibitors | shares compounds with FBA Mtb inh | GDH-TPI coupled enzyme counterscreen, fluorescence | inhibition, % at 1 µM | 81% of 5,600 active | AID 652141; in the data active = inhibition above about 10%
# GDH-TPI dose = counter-screen for M. tuberculosis FBA inhibitors: GDH-TPI dose response; shares compounds with FBA Mtb inh; GDH-TPI coupled enzyme assay, fluorescence, artifact counterscreen; IC50, µM; 79% of 170 active; AID 652145; call rule not given here
# * marks the source's active call; other numbers are inactive results; i = inactive; . = no result given; + = active, no number. Rule as the data show it, unless noted: active = inhibition above about 27%; inactive = the rest.
SMILES,GDH-TPI counter-1,Mtb BioA inh,Vc quorum ag,FBA Mtb inh,Mtb FBA inh conf,GDH-TPI counter-2,others
COc1ccccc1CC(=O)Nc1ccc2c(C)cc(=O)oc2c1,22.3,5.0,0.7,36.6*,100.8*,81.9*,
CCOc1ccc(-c2cc(C(=O)N3CCC(C)CC3)c3ccccc3n2)cc1,-2.1,-0.6,0.0,13.7,.,.,
O=C(O)CCCC(=O)Nc1nc2n(n1)C(c1ccc(F)cc1)CC(c1ccc(Cl)cc1)N2 (stereo unspecified),2.1,.,2.0,9.6,.,.,
O=C(Cc1ccccc1)Nc1cccc(-c2nnc(-c3ccco3)o2)c1,4.9,1.7,-0.6,32.2*,38.4*,35.3*,
O=C(N[C@@H]1CC[C@H](CCNC(=O)C2CCCC2)O[C@@H]1CO)c1ccncc1,.,-2.6,.,.,.,.,
O=C(c1ccoc1)N1CCN(c2cc(-c3ccccc3)nc3cc(-c4ccccc4)nn23)CC1,5.2,-0.7,i,39.4*,63.6*,59.5*,
Cn1cc(-c2cccc(Cl)c2)cc(C#N)c1=O,13.6,.,-0.7,43.6*,61.6*,42.5*,
C[C@@H]1CN([C@@H](C)CO)C(=O)c2cc(NS(=O)(=O)c3ccccc3)ccc2O[C@@H](C)CCCCO[C@@H]1CN(C)C(=O)CCC(F)(F)F,.,0.3,.,.,.,.,
CC(C)NC(=O)Nc1cccc2c1O[C@@H](CN(C)C(=O)Nc1ccc(F)cc1)[C@@H](C)CN([C@H](C)CO)C2=O,.,0.1,.,.,.,.,
COC(=O)c1ccc(-c2nc3ccc(C)cc3o2)cc1,10.1,-1.1,i,31.6*,147.2*,123.6*,
COc1cc(/C=C/C(=O)N2CCN(c3ccccn3)CC2)cc(OC)c1OC,-5.5,3.5,0.4,0.8,.,.,
N#Cc1c2c(c(NCc3ccco3)n3c1nc1ccccc13)CCC2,13.7,-2.2,-0.6,90.1*,+,+,
Cc1nc2c(c(C)nn2-c2ccccc2)c(C)c1CCC(=O)Nc1ccc(CN2CCCC2)cc1,8.1,-1.0,-0.8,30.5*,65.8*,48.9*,
Cc1cc(=O)[nH]c2ccc(S(=O)(=O)N3CCOCC3)cc12,-4.2,1.6,0.9,71.8*,123.9*,137.0*,
CC(C)n1ncc2c(C(=O)Nc3ccccc3SCC(N)=O)cc(C3CC3)nc21,8.9,4.9,i,-2.3,.,.,
O=C(N/N=C/C=C\c1ccccc1[N+](=O)[O-])c1ccccn1,12.4,-0.1,i,-0.6,.,.,
Cc1cc2nc(-c3ccc(SCC(=O)N4CCN(C(=O)c5ccco5)CC4)nc3)[nH]c2cc1C,48.2*,-1.7,-1.0,34.9*,43.9*,27.3*,
Cc1ccc(C)c(N(CC(=O)NCc2ccc3c(c2)OCO3)C(=O)CCC(=O)Nc2ccccn2)c1,-2.5,0.6,i,10.3,.,.,
COc1cc(OC)c(OC)cc1/C=N/NC(=O)c1ccc2nc[nH]c2c1,26.0,.,i,2.2,.,.,
Cc1noc(C)c1S(=O)(=O)N(C)C[C@@H]1OCCCC[C@H](C)Oc2ccc(NC(=O)c3ccccc3)cc2C(=O)N([C@H](C)CO)C[C@H]1C,.,1.1,.,.,.,.,
COc1cc(NC(=O)CSc2nc3cc(C)ccc3cc2C)c(C(=O)O)cc1OC,6.9,.,-0.3,27.3*,45.3*,24.9*,
CC(=O)Nc1ccc(-c2nc3ccccc3c(=O)o2)cc1,4.0,-0.7,i,-0.3,.,.,
O=C(Nc1ccc(Cc2ccncc2)cc1)c1cccc([N+](=O)[O-])c1,0.6,12.9,0.2,-0.5,.,.,
COC(=O)C(NC(=O)CCc1c(C)nc2c(c(C)nn2-c2ccccc2)c1C)C(C)C (stereo unspecified),3.7,-2.0,-0.3,43.3*,57.5*,47.9*,
C[C@@H]1CN([C@@H](C)CO)C(=O)c2cccc(NC(=O)Nc3ccccc3)c2O[C@H]1CN(C)Cc1ccc(Oc2ccccc2)cc1,.,5.3,.,.,.,.,
C/C=C/c1cccc(-c2nc(C(=O)NCc3ccc(OC)cc3)cc3c2[C@@H](CCO)N([S@](=O)C(C)(C)C)C3)c1,.,1.0,.,.,.,.,
Oc1ccc(CN2CCCCC2)nc1-c1ccccc1,3.4,0.8,2.9,86.5*,16.0,-0.5,GDH-TPI dose=5.29*
O=C(C[C@@H]1CC[C@H]2[C@@H](COC[C@@H](O)CN2C(=O)c2ccccc2)O1)Nc1ccc(-c2ccccc2)cc1,.,-0.1,.,.,.,.,
C[C@@H]1CN([C@H](C)CO)C(=O)c2cccc(NS(=O)(=O)c3ccccc3)c2O[C@H]1CN(C)Cc1ccc(-c2ccccc2)cc1,.,-2.4,.,.,.,.,
O=C(N/N=C/C=C/c1ccco1)c1cnccn1,16.2,2.9,-0.8,-3.5,.,.,

# Screening results (PubChem BioAssay)
